# Values joined by “and” are separate entries in the source; they are usually repeats but may differ in a detail not shown here. Equal values may be shown once. Inconclusive results are not listed. Entries that show only a call come without a potency. Active and inactive are the calls of the source. The call rests on the fitted dose curve.
# Assay: p53 small molecule agonists, cell-based qHTS assay with rat liver microsomes (AID 1963578)
# Conditions: HCT-116 p53RE-bla, beta-lactamase ratio, 16 h; series mostly up to 66 µM; activation: at the top concentration
# Source text: U.S. Tox21 Program National Center for Advancing Translational Sciences [NCATS] Division of Preclinical Innovation [DPI] U.S. Environmental Protection Agency [EPA] National Institutes of Environmental Health Sciences [NIEHS] National Toxicology Program [NTP] U.S. Food and Drug Administration [FDA] Tox21 Assay Overview: p53, a tumor suppressor protein, is activated following cellular insult, including DNA damage and other cellular stresses. The activation of p53 regulates cell fate by inducing DNA repair, cell cycle arrest, apoptosis, or cellular senescence. The activation of p53, therefore, is a good indicator of DNA damage and other cellular stresses. […] The activation of the reporter gene under culture conditions can be detected by fluorescence intensity. This cell line was used to screen the Tox21 10K compound library in the condition of presence of rat liver microsomes and to identify agonists that activate the p53 signaling pathway after in vitro metabolic activation (Ooka et al., Archive of Toxicology 96:1975-1987, 2022).
# Tox21 Assay Protocol Summary: The p53RE-bla cells were dispensed at 4,000cells/3ul/well in 1536-well black-clear bottom plates. After the assay plates were incubated at 37 C, 5% CO2 incubator for 5 hours, 23 nL of compounds dissolved in DMSO, positive controls or DMSO only was transferred to the assay plate. Following compound addition, 3 uL of rat liver microsomes (Molecular Toxicology, Boone, NC) at final concentration of 0.5 mg/mL and 1uL of Beta-Nicotinamide adenine dinucleotide 2-phosphate (NADPH) at final concentration of 0.5 mg/mL were transferred to the assay plate. The plates were incubated at 37 C for 16 hours. 1 uL of LiveBLAzer detection mixture was added to each well and the plates were incubated at room temperature in the dark for 2 h.
# Potency means the concentration at half of the fitted maximal effect.
SMILES,Potency,activation
COc1ccc(CCC(C)=O)cc1,inactive,–
Cc1cc(C)nc(NS(=O)(=O)c2ccc(N)cc2)n1,inactive,–
CCCC(C)=O,inactive,–
CCCCOC(=O)COc1ccc(Cl)cc1Cl,inactive,–
CCCCCCCCO,inactive,–
NS(=O)(=O)c1cc2c(cc1Cl)NCNS2(=O)=O,inactive,–
CC(C)=CCCC(C)CCO (stereo not given),inactive,–
C#C[C@]1(O)CC[C@H]2[C@@H]3CCc4cc(OC)ccc4[C@H]3CC[C@@]21C,inactive,–
Brc1cc(Oc2cc(Br)c(Br)c(Br)c2Br)c(Br)c(Br)c1Br,inactive,–
OCCOCCN1CCN(C(c2ccccc2)c2ccc(Cl)cc2)CC1 (stereo not given),inactive,–
CCCCOCCOCCO,inactive,–
OCCOCCOCCOCCO,inactive,–
CC(=O)OCCC(C)C,inactive,–
Nc1ccc2c(c1)C(=O)c1ccccc1C2=O,inactive,–
COC(=O)c1cccnc1,inactive,–
O=C(c1ccccc1)c1ccc(O)c(O)c1O,–,-2.05% (inactive)
CCOc1ccc(NC(C)=O)cc1,inactive,–
CC1(C)NC(=O)N(c2ccc([N+](=O)[O-])c(C(F)(F)F)c2)C1=O,inactive,–
CC(=O)CC/C=C(\C)CCC=C(C)C,inactive,–
Cc1cc(=O)oc2cc(O)ccc12,36.3 µM (active) and 22.9 µM (active),–

SMILES,Potency,activation
O=C1C(c2[nH]c3ccccc3c2O)=Nc2ccccc21,inactive,–
C=C1C2CCC(C2)C1(C)C (stereo not given),inactive,–
CCN=c1cc2oc3cc(NCC)c(C)cc3c(-c3ccccc3C(=O)OCC)c-2cc1C,–,-12.6% (inactive)
Cc1cc(Cc2ccc(N)c(C)c2)ccc1N,inactive,–
NC(=O)NC(N)=O,inactive,–
CC(C)=CCC/C(C)=C/C=O,inactive,–
O=S(=O)(O)c1ccc2nc(-c3ccccc3)[nH]c2c1,inactive,–
Clc1cc(Cl)c(Cl)cc1Cl,inactive,–
Cc1cccc([N+](=O)[O-])c1C,inactive,–
CC1=CC(C)(C)Nc2ccccc21,inactive,–
CC(O)COc1ccccc1 (stereo not given),inactive,–
CC(=O)C1=C(C)[C@@H]2C[C@@]3(C1)[C@H](C)CC[C@H]3C2(C)C,inactive,–
CCCCCCCCCCCCCC(=O)O,inactive,–
CC(C)(C)c1cccc(C(C)(C)C)c1O,inactive,–
CC(=O)c1ccccc1,inactive,–
Cc1c(N(C)CS(=O)(=O)O)c(=O)n(-c2ccccc2)n1C,inactive,–
COCCOC(=O)c1ccccc1C(=O)OCCOC,inactive,–
Nc1nc2ccccc2[nH]1,inactive,–
C=C(C#N)C(=O)OCC,inactive,–
O=C1OC(c2ccc(O)cc2)(c2ccc(O)cc2)c2ccccc21,inactive,–
